Bioassay records deposited in PubChem BioAssay by Johns Hopkins Ion Channel Center.
KCNQ2 block: inhibitors of rat KCNQ2 potassium channel. CHO-K1 KCNQ2, FluxOR thallium flux, 20 min; hits give low values. O88943. AID 2156. B-score at 10 µM. 310,000 tested, 1.1% active;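 active = fluorescence ratio B-score at most minus 3 library SDs, with starting brightness B-score within 2 library SDs, cut at about -5.5 in these data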
Target sequence (O88943 whole entry, looked up): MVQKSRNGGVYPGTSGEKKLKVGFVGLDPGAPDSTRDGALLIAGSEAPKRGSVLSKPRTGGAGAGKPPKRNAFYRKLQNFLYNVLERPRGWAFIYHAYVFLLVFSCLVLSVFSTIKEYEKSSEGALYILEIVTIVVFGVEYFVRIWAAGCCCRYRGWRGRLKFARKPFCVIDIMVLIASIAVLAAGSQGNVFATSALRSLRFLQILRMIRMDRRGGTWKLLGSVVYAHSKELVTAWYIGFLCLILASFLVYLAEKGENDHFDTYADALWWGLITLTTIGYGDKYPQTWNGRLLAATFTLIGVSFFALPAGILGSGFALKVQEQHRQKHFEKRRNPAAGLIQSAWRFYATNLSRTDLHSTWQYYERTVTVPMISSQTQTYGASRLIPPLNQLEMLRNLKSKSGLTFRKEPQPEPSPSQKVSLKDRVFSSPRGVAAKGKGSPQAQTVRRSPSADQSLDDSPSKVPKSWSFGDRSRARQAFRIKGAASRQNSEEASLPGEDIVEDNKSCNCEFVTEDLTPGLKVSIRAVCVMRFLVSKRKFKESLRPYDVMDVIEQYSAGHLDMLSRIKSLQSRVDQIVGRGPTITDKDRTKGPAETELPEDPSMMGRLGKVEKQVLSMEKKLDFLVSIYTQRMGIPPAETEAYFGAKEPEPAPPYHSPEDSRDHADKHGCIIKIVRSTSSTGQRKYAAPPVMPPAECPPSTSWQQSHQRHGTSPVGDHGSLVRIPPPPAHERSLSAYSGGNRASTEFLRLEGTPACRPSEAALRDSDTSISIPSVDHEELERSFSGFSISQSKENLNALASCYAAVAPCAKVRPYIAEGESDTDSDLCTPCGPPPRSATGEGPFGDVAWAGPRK
KCNQ2 pot: potentiators of rat KCNQ2 potassium channel; CHO-K1 KCNQ2, FluxOR thallium flux fluorescence; hits give high values; AID 2239; 310,000 tested, 0.54% active; B-score at 10 µM;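 active = fluorescence ratio B-score at least 3 SD of library B-scores, with initial fluorescence B-score within 3 of them, cut at about 5.3 in these data; same plate scores as AID 2156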;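 note: B-score of peak minus minimum over baseline fluorescence ratio after K+ and Tl+ stimulus; positive B-score means potentiation of KCNQ2 with more thallium influx and brighter signal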
KCNQ2 block conf: confirmation of rat KCNQ2 potassium channel inhibitors. shares compounds with KCNQ2 block. KCNQ2-expressing cells, thallium flux, inhibition; hits give low values. activity change, negative = inhibition, % at 10 µM. 1,000 tested, 57% active. AID 493025;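 note: 0% = vehicle wells and values are ratio percent relative to vehicle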
KCNQ1 spec: KCNQ2 inhibitor that also affects human KCNQ1 channel | KCNQ1-expressing cells, FluxOR thallium flux fluorescence; hits give low values | AID 493026 | shares compounds with KCNQ2 block | 1,000 tested, 15% active | activity change, negative = inhibition, % at 10 µM;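 active = activity change at least 3 SD of negative controls below their mean in both duplicate wells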;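 note: CHO cells stably transfected with KCNQ1 and depolarized by potassium stimulus; peak minus minimum fluorescence over baseline after thallium addition; 0% = vehicle negative control and -100% = blank without thallium stimulus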
CHO parental ctr: KCNQ2 inhibitor counter-screen hit in parental CHO cells; shares compounds with KCNQ2 block; thallium flux counter-screen; hits give low values; activity change, % at 10 µM; 1,000 tested, 14% active; AID 493029;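 note: 0% = vehicle negative controls with stimulus buffer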
KCNQ2 patch conf: confirmation of rat KCNQ2 potassium channel inhibitors; shares compounds with KCNQ2 block; KCNQ2-expressing cells, automated patch clamp current; calls only at 10 µM; 550 tested, 49% active
* marks the source's active call; other numbers are inactive results; i = inactive; nt = not tested or not shown; + = active, no number. The list is not random: actives were taken first. Their share in the collection is about 1.6%. Unless noted, the rule behind the calls is not given here.

SMILES | KCNQ2 block | KCNQ2 pot | KCNQ2 block conf | KCNQ1 spec | CHO parental ctr | KCNQ2 patch conf
COc1ccc(C2Nc3ccccc3C(=O)N2NC(C)=O)cc1OC (centres undefined) | i | nt | nt | nt | nt | nt
C=CCc1ccccc1OCC(O)CN1C(=O)c2ccccc2C1=O (centres undefined) | -12* | -12 | i | i | i | nt
CCOC(=O)c1nn(-c2ccc(C)cc2)c(=O)cc1OCC(=O)Nc1cccc(OC)c1 | i | 1.2 | nt | nt | nt | nt
Cc1ccc(CSc2cc(C)[nH]c(=O)n2)cc1 | i | nt | nt | nt | nt | nt
N#CCC(=O)Nc1ccc(C(=O)NCCC(c2ccccc2)c2ccccc2)cc1 | i | nt | nt | nt | nt | nt
Cc1ccc(Oc2c(F)c(F)nc(N3CCCC3)c2F)cc1 | i | nt | nt | nt | nt | nt
CC(C)CNC(=O)c1c2c(nc3ccccc13)-c1ccccc1CC2 | i | nt | nt | nt | nt | nt
O=C(OC1CCOC1=O)c1ccc(N2CCCC2)c([N+](=O)[O-])c1 (centres undefined) | i | 1.1 | nt | nt | nt | nt
C/C(=N\OCC(=O)NC12CC3CC(CC(C3)C1)C2)c1cc2ccccc2o1 | -6.8* | -6.8 | -38%* | -37%* | -27%* | i
CCCCn1c(NCc2ccc3c(c2)OCO3)nc2ccccc21 | -8.5* | -8.5 | -33%* | i | i | +
N#C/C(=C\c1ccc(O)cc1)C(=O)NCc1ccccc1 | i | nt | nt | nt | nt | nt
CN(C)CCNC(=O)/C(=C/c1ccc(-c2ccc(Cl)cc2Cl)o1)NC(=O)c1ccccc1 | -9.5* | -9.5 | -39%* | -35%* | -33%* | nt
CC(C)(C)n1nnnc1C(c1cccs1)N(Cc1ccc(Cl)cc1)CC1CCCO1 (centres undefined) | -9.9* | -9.9 | i | i | i | nt
COc1ccc(C(C)=O)cc1CSCC(=O)O | i | 0.78 | nt | nt | nt | nt
C=CCn1c(C)cc(C(=O)COC(=O)COc2ccccc2C#N)c1C | i | nt | nt | nt | nt | nt
COc1cccc(OC)c1C(=O)Nn1c(-c2cccs2)nc2ccccc2c1=O | -9.2* | -9.2 | i | i | i | nt
Cc1ccnc(NC(=O)c2cccc(S(=O)(=O)NCc3ccccc3)c2)c1 | i | nt | nt | nt | nt | nt
CC(=O)c1ccc(NC(=O)c2ccc(CSc3ccccc3)o2)cc1 | i | 1.1 | nt | nt | nt | nt
Cc1ccc(NC(=O)CSCC(=O)Nc2ccccc2C(=O)N2CCCCC2)cc1 | i | 0.38 | nt | nt | nt | nt
O=C1CC(c2ccco2)Cc2nc(N3CCc4ccccc4C3)ncc21 (centres undefined) | -10* | -10 | -27%* | i | i | i
Cc1cc(C)c(OCC(=O)Nc2ccccc2N2CCOCC2)c(C)c1 | -9.4* | -9.4 | i | i | i | nt
O=C(CCN1CCN(c2ccccc2F)CC1)c1ccc(Br)cc1 | -8.5* | -8.5 | i | i | i | nt
NC(=O)c1ccccc1NC(=O)CC12CC3CC(CC(Br)(C3)C1)C2 | i | 1.1 | nt | nt | nt | nt
COc1ccc(-n2c(=O)c3ccccc3n(CC(=O)NCc3ccco3)c2=O)cc1 | i | 0.28 | nt | nt | nt | nt
CCCCn1c(=N)n(CC(O)COc2ccccc2)c2ccccc21 (centres undefined) | i | 1 | nt | nt | nt | nt
SMILES | KCNQ2 block | KCNQ2 pot | KCNQ2 block conf | KCNQ1 spec | CHO parental ctr | KCNQ2 patch conf
O=C(CN1CCCc2ccccc21)NCCc1ccc(Cl)cc1 | -11* | -11 | -34%* | i | i | +
N#Cc1nc(Cc2cccc3ccccc23)oc1NCCCn1ccnc1 | i | 0.19 | nt | nt | nt | nt
Cc1cccc(N2CCN(C(=O)c3cn(C)c(=O)c4c3c3ccccc3n4C)CC2)c1C | i | nt | nt | nt | nt | nt
O=C(c1c(Cl)cccc1Cl)N1CCCCCC1 | i | 0.03 | nt | nt | nt | nt
O=C(NC12CC3CC(CC(C3)C1)C2)N(Cc1ccccc1)Cc1ccncc1 | -11* | -11 | -34%* | i | i | +
Cc1cc(Br)c(NC(=O)COC(=O)C2CC2C)c(Br)c1 (centres undefined) | i | 3.5 | nt | nt | nt | nt
COc1ccc(Nc2nc3ccccc3nc2-n2nc(C)cc2C)cc1 | i | nt | nt | nt | nt | nt
COc1ccc(-n2c(SCC(=O)Nc3ccccc3)nnc2-c2ccc(NS(=O)(=O)c3ccc(C)cc3)cc2)cc1 | i | 0.17 | nt | nt | nt | nt
Cc1ccc(NS(=O)(=O)c2cc3c4c(c2)CC(=O)N4CCC3)cc1C | i | nt | nt | nt | nt | nt
CCOc1ccc(C(O)c2nccn2C)cc1 (centres undefined) | i | 0.24 | nt | nt | nt | nt
CCN(CC)CCCN(C(=O)c1ccco1)c1nc(-c2ccc(C)cc2)cs1 | i | nt | nt | nt | nt | nt
O=C(NCC(c1ccco1)N1CCc2ccccc2C1)c1cccc(Br)c1 (centres undefined) | -7.9* | -7.9 | i | i | i | nt
CCCn1c(=O)c(C(=O)NC(C)c2ccccc2)c(O)c2ccccc21 (centres undefined) | -11* | -11 | i | i | i | nt
Cc1ccccc1OCC(=O)Nc1ccccc1N1CCCCC1 | -10* | -10 | -26%* | i | i | +
Cc1ccc(C)c(NS(=O)(=O)c2cc(C(=O)Nc3ccccc3-c3ccccc3)ccc2Cl)c1 | -7.1* | -7.1 | nt | nt | nt | nt
O=C(NC(NCC1CCCO1)C(Cl)(Cl)Cl)c1cccc2ccccc12 (centres undefined) | -8.6* | -8.6 | i | i | i | nt
CCS(=O)(=O)N1CCCC(C(=O)NCc2cccc(OC)c2)C1 (centres undefined) | i | 0.58 | nt | nt | nt | nt
COc1ccccc1NC(=O)c1cc(C)nc2ccccc12 | i | nt | nt | nt | nt | nt
Cc1nc(OCC(=O)c2ccc(Cl)cc2)c(C#N)c2c1COC(C)(C)C2 | i | 0.81 | nt | nt | nt | nt
O=C(Nc1ccccc1N1CCCCC1)c1ncoc1-c1ccc(F)cc1 | -7.1* | -7.1 | i | i | i | nt
O=C(COC(=O)Cc1ccc(Cl)cc1Cl)Nc1ccc(OC(F)F)cc1 | i | 1.6 | nt | nt | nt | nt
c1ccc(CN2CCC3(CC2)Nc2ccccc2S3)cc1 | i | 1.2 | nt | nt | nt | nt
COc1cc(/C=N/Nc2nc(N3CCCCC3)nc(N3CCCCC3)n2)ccc1OC(=O)c1ccco1 | i | nt | nt | nt | nt | nt
CCc1nnc(NC(=O)c2cc(-c3cccnc3)nc3ccccc23)s1 | i | 1 | nt | nt | nt | nt
CCCCC(O)(CCCC)C(=O)NN(C(=O)OC)c1ccccc1 | i | nt | nt | nt | nt | nt
SMILES | KCNQ2 block | KCNQ2 pot | KCNQ2 block conf | KCNQ1 spec | CHO parental ctr | KCNQ2 patch conf
CCCN1CCN(CCCNC(=O)c2ccc3c(=O)n(CCc4ccccc4)c(=O)[nH]c3c2)CC1 | i | nt | nt | nt | nt | nt
Cc1cc(-n2c(C)cc(C(=O)CSc3ccc4c(c3)OCCO4)c2C)no1 | -6.9* | -6.9 | -14%* | i | i | +
O=C1COc2ccc(-c3n[nH]c(=O)c4ccccc34)cc2N1 | i | 0.56 | nt | nt | nt | nt
c1ccc(N2CCN(c3ccccc3)C2c2cccs2)cc1 | -7* | -7 | i | i | i | nt
Cc1nc(SCC(=O)N2CCN(c3ccccc3)CC2)n[nH]1 | i | nt | nt | nt | nt | nt
CCC(C)Sc1ccc([C@H]2N[C@@](C)(C(=O)OC)[C@H]3C(=O)N(CC)C(=O)[C@@H]23)cc1 (some centres undefined) | i | 1.7 | nt | nt | nt | nt
